PubChem BioAssay (NCI)
This is part of a sample that, as a whole, favours compounds with a hit. Of some 79,000 tested, about 15% had one in any assay. No stated cut-off is given here; in the data, active means growth inhibition above about 70%; inactive means the rest.

Assays:
[1] = NCI Yeast Anticancer Drug Screen. Data for the rad50 strain (AID 155);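 further: 0% = growth of vehicle-only cultures of the same strain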; conditions: S. cerevisiae rad50 strain growth inhibition; at 50.0 µM; active compounds read high
Method in brief: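 Relative growth inhibition (compound vs vehicle) was measured in yeast with a defined repair-gene alteration.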

[2] = NCI Yeast Anticancer Drug Screen. Data for the mec2-1 strain (AID 157); conditions: S. cerevisiae mec2-1 strain, at 50.0 µM, active compounds read high
Method in brief: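 Growth inhibition is read against vehicle-treated controls after compound exposure of the mec2-1 yeast strain, which is defective in DNA damage repair or cell cycle control.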

[3] = NCI Yeast Anticancer Drug Screen. Data for the sgs1 mgt1 strain (AID 161);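 further: 0% = growth of cultures given vehicle only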; conditions: S. cerevisiae sgs1 mgt1 strain, at 50.0 µM, active compounds read high
Method in brief: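 Growth of a repair-deficient yeast mutant was monitored after compound treatment and expressed as inhibition relative to vehicle-treated cultures.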

[4] = NCI Yeast Anticancer Drug Screen. Data for the cln2 rad14 strain (AID 165);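 further: 0% = growth equal to vehicle treated cultures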; conditions: S. cerevisiae cln2 rad14 strain, at 50.0 µM, active compounds read high
Method in brief: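 Growth inhibition, relative to vehicle-treated controls, is the read-out. The test organism is a yeast strain with defined genetic alterations, cln2 rad14.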

[5] = NCI Yeast Anticancer Drug Screen. Data for the bub3 strain (AID 167); conditions: S. cerevisiae bub3 mutant strain, at 50.0 µM, active compounds read high
Method in brief: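 Screening used yeast with an engineered genetic alteration affecting cell cycle control. Compound-exposed cultures were compared with vehicle cultures, and reduced growth was taken as inhibition.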

[6] = NCI Yeast Anticancer Drug Screen. Data for the mlh1 rad18 strain (AID 175); conditions: S. cerevisiae mlh1 rad18 strain growth inhibition; at 50.0 µM; active compounds read high
Method in brief: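 Cells of a genetically altered yeast strain, deficient in DNA damage repair, were treated with compound. Their growth was then compared with that of vehicle-treated cultures to give inhibition.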

Measured: growth inhibition

CCOC(=O)C(=CNc1ccc2c(c1)OCO2)C(=O)OCC
inactive: [1] 4.95% | [2] -11.2% | [3] 28.2% | [4] 4.65% | [5] 49.4% | [6] 14.8%

Cc1cc(Cl)ccc1NC(=O)C(=O)C(C(=O)c1ccccc1)C1OC(=O)c2ccccc21 (stereo not given)
inactive: [1] 20.9% | [2] -7.45% | [3] 14.2% | [4] 14.6% | [5] -3.25% | [6] -9.75%

CCC1(C)N=C(C(N)=O)c2ncn(N=C(C)C)c2N1 (stereo not given)
inactive: [1] -15.8% | [2] -30.2% | [3] -24.3% | [4] 14.2% | [5] -10.5% | [6] -16.6%

CO[Si](CCCN)(OC)OC
inactive: [1] -0.65% | [2] -44.8% | [3] -13.4% | [4] -8.7% | [5] 11.8% | [6] 35.9%

Cc1ccc(-c2cc(=O)c(=O)[nH][nH]2)cc1
inactive: [1] -12.5% | [2] 22.1% | [3] -11.6% | [4] 4.85% | [5] -13.7% | [6] 27.2%

Cc1n[nH]c2ccccc2c1=O
inactive: [1] -4.85% | [2] -17.9% | [3] -21.6% | [4] -18.1% | [5] -23.6% | [6] -9.95%

CCCCn1cccc1
inactive: [1] 33.2% | [2] 10.2% | [3] 9.3% | [4] 15% | [5] 26.8% | [6] 26.4%

C/C(=N\NC(C)(C)C)c1sc(-c2nc(C)c(/C(C)=N/NC(C)(C)C)s2)nc1C
inactive: [1] 46.5% | [2] 3.9% | [3] -7.5% | [4] -20.6% | [5] 22.1% | [6] 21.8%

O=C1NC(=O)C(c2ccc(Br)c3ccccc23)=C1O
inactive: [1] 9.2% | [2] -4.75% | [3] 3.05% | [4] -44.5% | [5] -5.25% | [6] -6.25%

Nc1ncnc2oc(-c3ccccc3)nc12
inactive: [1] 1.3% | [2] -0.85% | [3] -6.35% | [4] -40% | [5] -4.25% | [6] 13.7%

O=[n+]1c(-c2ccccc2)c(-c2ccccc2)n([O-])c2cc3ccccc3cc21
inactive: [1] 28.7% | [2] 3.65% | [3] 12.2% | [4] -24.6% | [5] 6.05% | [6] 26.4%

O=C(Nc1ccc(Cl)cc1)C(=O)C1=C(O)c2ccccc2OC1
inactive: [1] 16.9% | [2] -5.95% | [3] -12.3% | [4] 11.4% | [5] -4.95% | [6] 9.15%

COC(=O)c1ccccc1/C=C1\Cc2cc3c(cc2C1=O)CCC3
inactive: [1] -31.6% | [2] -45% | [3] -1.45% | [4] 5.65% | [5] -4.45% | [6] -8.05%

Nc1ncnc2c1ncn2C1OC(C(O)CO)C(O)C1N (stereo not given)
inactive: [1] -15.7% | [2] -0.3% | [3] -13.7% | [4] -14.8% | [5] 0.55% | [6] -23.6%

CC(=O)CC(=O)c1cc(C(C)=O)c(O)c(C(C)=O)c1
inactive: [1] -11.8% | [2] 0.75% | [3] 11% | [4] -3.3% | [5] -11.1% | [6] 7.8%

O=C(Oc1ccc([N+](=O)[O-])cc1)C1CCCN1C(=O)OCc1ccccc1 (stereo not given)
inactive: [1] -6.55% | [2] -13.7% | [3] 7.55% | [4] 8.5% | [5] 7.2% | [6] 0.15%

CCc1ccccc1NC(=O)N1CCOCC1
inactive: [1] -8.45% | [2] -27.9% | [3] -1.55% | [4] 3.05% | [5] -4.15% | [6] -7.15%

CCOC(=O)CC(=O)c1ccccc1SC
inactive: [1] 13.2% | [2] -1.55% | [3] -6.1% | [4] 4.4% | [5] -1.45% | [6] 17.4%

Cc1ccc(C(=O)Nc2ccc3c(c2)Cc2ccccc2-3)cc1
inactive: [1] -19.3% | [2] -23.6% | [3] -7.45% | [4] -5% | [5] -20.6% | [6] -10.8%

CC(=O)NNc1nc(C)c(C(=O)NNC(=O)C(=O)Nc2ccc(Cl)cc2)s1
inactive: [1] 27% | [2] -0.4% | [3] 16.5% | [4] -63.2% | [5] 20% | [6] 22.9%
